# Measured values published in PubChem BioAssay (NCI).
# About 83,000 compounds went through this panel and 20% of them were active in at least one assay; those are over-represented in the sample as a whole.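 Plates (96-well) were seeded with cells, treated with compound at one concentration, and incubated for 48 hours before percent growth was determined.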 Values without a mark were called inactive. The source made the active and inactive calls. Rule for the calls: active = growth percent below 10; inactive = the rest.
# Columns and labels:
# Assay in all cases: NCI-60 one-dose screen, 48 h (100 = growth as untreated, 0 = no growth, -100 = all killed)
# Details in all cases: 10 µM unless noted
# SR leukemia = system: SR leukemia
# RPMI-8226 leukemia = system: RPMI-8226 leukemia
# OVCAR-8 ovarian = system: OVCAR-8 ovarian
# OVCAR-5 ovarian = system: OVCAR-5 ovarian
# OVCAR-4 ovarian = system: OVCAR-4 ovarian
# SK-OV-3 ovarian = system: SK-OV-3 ovarian
# IGROV1 ovarian = system: IGROV1 ovarian
# OVCAR-3 ovarian = system: OVCAR-3 ovarian
# HS 578T breast = system: HS 578T breast
# NCI/ADR-RES ovarian = system: NCI/ADR-RES ovarian
# T-47D breast = system: T-47D breast
# BT-549 breast = system: BT-549 breast
# MDA-MB-435 melanoma = system: MDA-MB-435 melanoma
# SW-620 colon = system: SW-620 colon
# MCF7 breast = system: MCF7 breast
# HCT-116 colon = system: HCT-116 colon
# HCC-2998 colon = system: HCC-2998 colon
# KM12 colon = system: KM12 colon
SMILES,growth (SR leukemia),growth (RPMI-8226 leukemia),growth (OVCAR-8 ovarian),growth (OVCAR-5 ovarian),growth (OVCAR-4 ovarian),growth (SK-OV-3 ovarian),growth (IGROV1 ovarian),growth (OVCAR-3 ovarian),growth (HS 578T breast),growth (NCI/ADR-RES ovarian),growth (T-47D breast),growth (BT-549 breast),growth (MDA-MB-435 melanoma),growth (SW-620 colon),growth (MCF7 breast),growth (HCT-116 colon),growth (HCC-2998 colon),growth (KM12 colon)
Cn1cc(-c2nc(-c3c[nH]c4c(Cl)nccc34)cs2)c2ccccc21,73.7%,87.2%,91.1%,120%,86.4%,108%,105%,107%,108%,98%,87.1%,110%,96.4%,99.4%,44.7%,94.4%,94.5%,95.9%
COC(=O)c1cc(-c2cc(OC)c(OC)c(OC)c2)[nH]c1N/N=C/c1c(Cl)cccc1Cl,-17.6% (active),18.4%,5.44% (active),22.7%,5.08% (active),28.3%,-54.8% (active),9.29% (active),-5.55% (active),6.82% (active),9.55% (active),128%,-2.15% (active),44.9%,7.14% (active),5.15% (active),-62% (active),15%
CC1=C([Se]CC(OC(=O)[C@@H](CO)NC(=O)OC(C)(C)C)C(=O)NCCCCCC(=O)OCc2ccccc2)C(=O)c2ccccc2C1=O (stereo partly specified),-4.61% (active),-28.9% (active),-82.4% (active),-70.5% (active),-98.1% (active),-60.1% (active),-93.9% (active),-82.1% (active),2.05% (active),-76.6% (active),-94.3% (active),-98.6% (active),-83.3% (active),-42% (active),-44.7% (active),-88.9% (active),-92.5% (active),-52.7% (active)
COc1ccc(/C=C2/CCc3cc4ccc(OC)cc4[o+]c32)c(O)c1,-2.1% (active),14.1%,42.9%,115%,75.9%,103%,9.32% (active),49.8%,75.3%,53.8%,67.2%,96.2%,2.85% (active),11.9%,48.1%,-64.1% (active),64.3%,45.4%
CCCCC/C=C/CCC(=O)N[C@H]1[C@H](Oc2c3cc4cc2Oc2ccc(cc2Cl)[C@@H](O[C@@H]2O[C@H](CO)[C@@H](O)[C@H](O)[C@H]2NC(C)=O)[C@@H]2NC(=O)[C@H](NC(=O)[C@@H]4NC(=O)[C@H]4NC(=O)[C@@H](Cc5ccc(c(Cl)c5)O3)NC(=O)[C@@H](N)c3ccc(O)c(c3)Oc3cc(O)cc4c3)c3ccc(O)c(c3)-c3c(O[C@H]4O[C@H](CO)[C@@H](O)[C@H](O)[C@@H]4O)cc(O)cc3[C@H](C(=O)O)NC2=O)O[C@H](CO)[C@H](O)[C@@H]1O,95.5%,120%,101%,114%,110%,111%,101%,104%,50.1%,96.5%,119%,107%,100%,102%,98.5%,101%,101%,111%
O=C(NCCN1CCOCC1)c1cncnc1Nc1ccc2c(ccn2Cc2ccccn2)c1,111%,106%,102%,100%,106%,95.4%,106%,113%,103%,104%,98.3%,102%,99.9%,98%,97.8%,105%,100%,107%
N=C(N)c1ccc(-c2ccc(-c3ccccc3)s2)nc1,12.5%,48%,91.9%,92.9%,107%,88.6%,82.3%,95%,85%,96.7%,79.5%,98.7%,85.8%,57.4%,41.3%,46.9%,58.9%,39.4%
CCOc1cc(\C=N/N=C(N)/C(N)=N\N=C/c2ccc(O)c(OCC)c2)ccc1O,88.8%,94.8%,67.9%,115%,105%,113%,129%,113%,113%,98.7%,47.4%,93.1%,98.7%,108%,91.5%,99.6%,98.6%,101%
CCCCC1=C(Br)C(=O)c2ncccc2C1=O,30.8%,41.7%,95.4%,112%,88.2%,90.2%,102%,57.1%,104%,96.8%,71.2%,94.4%,105%,60.2%,89.5%,62.6%,108%,96.9%
CC1=C(C(=O)OCc2ccccc2)C(c2ccc3c(c2)OCO3)n2c(nc3ccccc32)N1 (stereo unspecified),9.81% (active),39.8%,46.7%,64.4%,73.8%,41.7%,41.4%,12.1%,0.752% (active),23.2%,40.9%,50.5%,-35.4% (active),17.6%,20.6%,18.8%,56.4%,17.3%
Cc1ccc(C23CCC(=O)N2CCc2cncn23)cc1 (stereo unspecified),126%,100%,97.2%,96.3%,108%,92.8%,93.6%,113%,101%,107%,91.2%,100%,101%,97.7%,97.9%,104%,107%,101%
O=C(/C=C/c1ccc(Cl)cc1)c1ccc(Nc2ccnc3cc(Cl)ccc23)cc1,-17% (active),-41.9% (active),85.2%,84.6%,94.7%,112%,57%,86.5%,102%,83.5%,96.4%,145%,64.8%,60.7%,78.6%,16.9%,88.1%,50%
C(=N\Nc1nnc2n1N=C(c1ccccc1)CS2)/c1ccc(OCc2ccccc2)cc1,93.4%,86.6%,102%,114%,120%,109%,99.6%,113%,112%,96.6%,84.5%,103%,99.8%,113%,82.9%,100%,120%,102%
CCCCCCCCNC(=O)[C@@H](N)CSCOC(C)=O,100%,87.9%,85.5%,103%,112%,95.3%,103%,97.4%,93.4%,82.7%,96.1%,111%,19.1%,84.6%,108%,92.7%,101%,38.1%
Cc1ccc2c(c1)CC(O)CC1C(=O)N(CCO)CC(=O)N21 (stereo unspecified),87.3%,98.8%,101%,101%,113%,103%,112%,115%,103%,104%,93.1%,103%,106%,106%,96.8%,95.9%,104%,105%
CCN1CCN(c2nc(NNC(=O)c3ccc(OC)cc3)nc(N3CCN(C(c4ccccc4)c4ccccc4)CC3)n2)CC1,-8.03% (active),12.3%,63.1%,106%,49.1%,48.3%,72.3%,11.7%,46.2%,73.4%,43.4%,81.1%,18.3%,32.4%,15.9%,20.8%,21.3%,36.9%
COc1cccc2cc(N(C)c3nc(C)nc4c3CCC4)ccc12,9.67% (active),29.2%,10.5%,52.2%,47.1%,19.5%,24.2%,-18.1% (active),17.9%,12.6%,50.7%,1.76% (active),-3.22% (active),19.7%,15.1%,-14.2% (active),17.5%,0.0953% (active)
